Laboratory results published in PubChem BioAssay (NCATS).
Records with an inconclusive call do not appear. A call without a number means that no potency is given here. Calls of active or inactive are those of the source. The call rests on the fitted dose curve; in most records, active means well fitted inhibition curve with a large enough effect; inconclusive means small, poorly fitted or top-dose-only effect; inactive means no such curve, though single readings can be large or run the other way.

What was measured:
[1] = test system: Zika virus NS2B-NS3 protease (unlinked complex); test: Primary screen GU Rhodamine qHTS for Zika virus inhibitors: Unlinked NS2B-NS3 protease assay (AID 1347159); further: nearly all actives have a fitted effect of over 60% in size
Procedure, shortened: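 Noncovalent NS2B hydrophilic domain–NS3 protease domain complex (25 nM) preincubated 15 min at room temperature with compounds (up to 114 microM) in 10 mM Tris-HCl pH 8.0, 0.01% Tween 20; 1.5 microM Rhodamine110 substrate added, fluorescence change over 15 min fitted to Hill equation.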

[2] = test system: Zika virus NS2B-NS3 protease (linked construct); test: Primary screen NINDS Rhodamine qHTS for Zika virus inhibitors (AID 1347160); further: nearly all actives have a fitted effect of over 55% in size
Procedure, shortened: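 Purified linked NS2B-NS3 protease (NS2B hydrophilic domain joined to NS3 protease by flexible linker), 25 nM in 10 mM Tris-HCl pH 8.0, 0.01% Tween 20. Compounds titrated, 15 min preincubation at room temperature; 1.5 microM Rhodamine110 substrate, FITC fluorescence change over 15 min.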

SMILES	Potency [1]	Potency [2]
COc1cc(O)cc(C)c1C(=O)O[C@H]1[C@@H](OC(C)=O)[C@H](n2ccc(=O)[nH]c2=O)O[C@@H]1CO	inactive	inactive
COc1cc2c(cc1OC)CC(=O)N(CCCNC[C@H]1Cc3cc(OC)c(OC)cc31)CC2	inactive	inactive
C=C1CC23CC1CCC2C12OC(=O)C(C)(CCC1O)C2C3C(=O)O (stereo unspecified)	inactive	inactive
CC1CC[C@]2(C(=O)O)CC[C@]3(C(=O)O)C(=CCC4[C@@]5(C)CC[C@H](O[C@@H]6O[C@H](CO)[C@@H](O)[C@H](O)[C@H]6O)C(C)(C)C5CC[C@]43C)C2C1C (stereo partly specified)	inactive	inactive
Cc1nc2sc(C(=O)NCc3ccncc3)c(N)c2c(C)c1Cl	inactive	inactive
CC(=O)O[C@]1(C(C)=O)CC[C@H]2[C@@H]3C[C@H](C)C4=CC(=O)C=C[C@]4(C)[C@@]3(F)[C@@H](O)C[C@@]21C	inactive	inactive
CCOc1ccc(S(=O)(=O)n2c(C)nc3ccccc32)cc1	inactive	inactive
C=C(C)C(=O)O[C@H]1CC2=CC(C/C(C)=C\[C@H]3OC(=O)C(=C)[C@H]13)OC2=O (stereo partly specified)	inactive	inactive
